# Sfp inh = qHTS Assay for Inhibitors of Bacillus subtilis Sfp phosphopantetheinyl transferase (PPTase). 4'-phosphopantetheinyl transferase ffp (Bacillus subtilis), Q9F4F7. 310,000 compounds, 3.5% hits. AID 1490, 2009. Potency, µM, without a hit: largest response in the series, negative = inhibition, hits mostly inhibitors. Biochemical Sfp PPTase activity, qHTS;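 also: the enzyme is Sfp with the accession as filed and its product quenches rhodamine fluorescence; 0% = enzyme reaction without inhibitor and -100% = no enzyme wells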
#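 Fluorescence-quenching assay: 15 nM Sfp-PPTase preincubated 15 min at room temperature with compound, then 5 uM rhodamine-CoA and 12.5 uM BHQ-2-labelled YbbR peptide added. Fluorescence (ex 525/em 598 nm) read at start and after 30 min; difference gives rate.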
# L3MBTL1 block = qHTS Assay for the Inhibitors of L3MBTL1; Lethal(3)malignant brain tumor-like protein 1 (Homo sapiens), Q9Y468; AlphaScreen L3MBTL1–H3K9me1 peptide binding; 230,000 compounds, 0.66% hits; AID 485360, 2010; Potency, µM (doses to about 57.1 µM), for the others: top-dose activity, negative = inhibition, usual class: inhibitors; also: % is scaled to controls: 0 for no effect and ±100 for the full control effect; nearly all actives have a fitted effect of over 60% in size
#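 Read-out is AlphaScreen signal from streptavidin donor and nickel chelate acceptor beads (10 ug/mL final each) bridging L3MBTL1 (50 nM) and biotinylated K9-monomethylated H3(1-15) peptide (75 nM), after 30 min compound exposure at room temperature.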
# JMJD2A Tudor inh = qHTS Assay for Inhibitors of JMJD2A-Tudor Domain; AlphaScreen JMJD2A-Tudor / H3K4me3 peptide binding; 390,000 compounds, 4.4% hits; Lysine-specific demethylase 4A (Homo sapiens), O75164; Potency, µM (highest dose often 114 µM), for the others: at the top dose activity change, negative = inhibition, most hits filed as inhibitors; also: % is scaled to controls: 0 for no effect and ±100 for the full control effect; nearly all actives have a fitted effect of over 50% in size
# G9a inh = qHTS Assay for Inhibitors of Histone Lysine Methyltransferase G9a | Histone-lysine N-methyltransferase EHMT2 (Homo sapiens), Q96KQ7 | Potency, µM (highest dose often 102 µM), for inactives: at the top dose activity, negative = inhibition, actives largely listed as inhibitors | G9a H3K9 monomethylation, AlphaScreen, 2 h | 350,000 compounds, 8.8% hits; also: % is scaled to controls: 0 for no effect and ±100 for the full control effect; nearly all actives have a fitted effect of over 75% in size
#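 Using a bead-based AlphaScreen, monomethylated H3K9 product from 2 h room-temperature reactions (G9a 20 nM, peptide 500 nM, SAM 20 uM) was detected with 0.5 ug/mL rabbit anti-H3K9me1 antibody.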
# HP1b binding inh = HTS for Inhibitors of HP1-beta Chromodomain Interactions with Methylated Histone Tails. Chromobox protein homolog 1 (Homo sapiens), P83916. AlphaScreen HP1-beta / biotin-H3K9me3 peptide binding. Potency, µM (highest dose often 114 µM), inactives show top-dose activity change, negative = inhibition, usual class: inhibitors. 390,000 compounds, 0.56% hits. AID 540317, 2011; also: nearly all actives have a fitted effect of over 70% in size
#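 AlphaScreen: HP1-beta (50 nM) preformed 30 min with biotin-H3(1-18)K9me3 peptide (50 nM) in PBS pH 7.4, 0.01% Tween-20. Compound added for 30 min at RT, then streptavidin donor/nickel chelate acceptor beads (10 ug/mL) for 30 min.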
# BAZ2B inh = qHTS Assay for Inhibitors of BAZ2B; Bromodomain adjacent to zinc finger domain protein 2B (Homo sapiens), Q9UIF8; AlphaScreen BAZ2B-H3K14Ac peptide displacement; Potency, µM (titrated, usually from 114 µM), without a hit: at the highest dose activity change, negative = inhibition, most hits filed as inhibitors; 360,000 compounds, 4.4% hits; AID 504333, 2011; also: % is scaled to controls: 0 for no effect and ±100 for the full control effect; nearly all actives have a fitted effect of over 60% in size
#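 Multi-concentration screen (max 110 uM) measuring displacement of acetylated histone H3 peptide from BAZ2B by AlphaScreen, using 50 nM protein, 50 nM peptide and 10 ug/mL streptavidin donor plus Ni-chelate acceptor beads.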
# Numbers without * were called inactive; ? = inconclusive; . = no result given; [ ] = another dose, or the depositor's remark. Hits are enriched below; roughly 12% of the tested compounds scored in any of these assays. Calls follow the shape of the dose curve; as a rule, active = well fitted curve in the direction sought with a large enough effect; inconclusive = small, poorly fitted or top-dose-only effect, or another doubt; inactive = no such curve, though single readings can be large; an effect the other way counts as inactive or inconclusive. Potency is read from the fitted curve at half-maximal effect.
SMILES,Sfp inh,L3MBTL1 block,JMJD2A Tudor inh,G9a inh,HP1b binding inh,BAZ2B inh
O=C(Nc1ccc(N2CCCC2)cc1)C(Cl)c1ccccc1 (stereo not drawn),44.7µM*,-7.3%,28.2µM*,10µM*,44.7µM*,50.1µM*
Cc1ccc(S(=O)(=O)N2CCN(C3CCN(Cc4ccccc4)CC3)CC2)cc1,9.2%,-1.4%,1.7%,4.4%[59 µM],24.8%,.
Cc1c(-c2ccccc2)c(=O)oc2c(CN3CCCC3)c(O)ccc12,.,.,-17.5%,7.7%[59 µM],14.8%[57 µM],8.3%
CCCCN=CC1=C(O)CC(c2ccccc2)CC1=O (stereo not drawn),12.7%,7.9%,-2.3%,?,22.1%,-3.6%
COC(=O)c1ccc(COc2ccc(Cl)cc2)o1,1.1%,.,42.5%,114.2%,78.5%,38.0%
COc1c(O)c(O)c2oc(-c3ccccc3)cc(=O)c2c1OC,3.16µM*,-7.7%,?,-7.1%[12.7 µM],-15.0%,?
CSc1n[nH]c(NC(C)=O)n1,-11.1%,8.9%,11.2µM*,21.1%[59 µM],-9.7%,?
CN1C(=O)/C(=C/c2cn(CC(=O)N3CCCCC3)c3ccccc23)NC1=S,-0.1%,.,-29.1%,39.8µM*,41.3%,-27.1%
CCCCn1c(N)c(N(CC)C(=O)c2ccc(N3CCCC3=O)cc2)c(=O)[nH]c1=O,.,11.1%,-3.3%,50.1µM*,30.0%,-0.1%
Cc1c(C)n(Cc2ccc(F)cc2)c2ccc(C(=O)NCc3ccco3)cc12,.,.,?,3.5%[59 µM],50.6%,2.7%
CCC1CCCCN1Cc1nc2c(c(=O)n(C)c(=O)n2C)n1Cc1c(F)cccc1Cl (stereo not drawn),.,.,-21.3%,.,8.1%,.
COc1ccc(CNC(=O)c2ccc3c(c2)N(Cc2ccccc2)CCS3)cc1,.,.,-27.8%,?,16.2%,-10.5%
CCOc1ccc(N=C(C)C2=C(O)c3ccccc3C2=O)cc1,?,.,-15.4%,?,11.5%,-11.3%
COc1ccc(N2Cc3cccc(C(=O)Nc4cccc(F)c4)c3C2=O)cc1,.,.,20µM*,-30.6%[59 µM],-26.3%,.
Cc1cc(C)c(C)c(N=Nc2nc3ccccc3n2C)c1C,56.2µM*,?,11.2µM*,11.2µM*,12.6µM*,7.94µM*
COc1ccc(-c2nc3ccccc3n3c(-c4cccc(C)c4)c4c(=O)n(C)c(=O)n(C)c4c23)cc1,.,.,-15.8%,0.5%[59 µM],13.9%,0.7%
COc1ccc(N(C(=O)COc2ccccc2OC)S(=O)(=O)c2ccc(Cl)cc2)cc1,.,.,-18.6%,-22.7%[59 µM],5.8%,-5.6%
O=c1c(-c2ccccc2)nc2cnc(N3CCOCC3)nc2n1Cc1cccs1,2.5%,.,.,2.8%[0.501 µM],.,.
COc1ccc(C2c3[nH]c4ccccc4c3CCN2C(=O)c2cc3ncccn3n2)c(F)c1 (stereo not drawn),-28.2%,-17.9%,?,19.7%[12.7 µM],2.1%,31.6µM*
O=C(O)c1ccc(-n2cc(-c3cc4ccccc4oc3=O)[nH]c2=S)cc1,3.16µM*,.,1.26µM*,72.9%,-15.3%,2.9%
COc1ccc2[nH]c(C)c(CCN(Cc3cccs3)C(=S)Nc3ccc(F)cc3)c2c1,15.5%,-11.5%,?,?,?,?
O=S(=O)(Nc1ncnc2sc3c(c12)CCC3)c1ccc(Cl)s1,3.7%,-20.4%[11.4 µM],-33.9%,10µM*,20.3%,?
CC(=O)c1ccc(C2CC34CNS(=O)(=O)C3CC2O4)cc1 (stereo not drawn),-4.7%,.,79.4µM*,.,-22.6%,.
C=CCc1ccccc1OCC(O)CN1CCN(CCN2C(=O)c3cccc4cccc(c34)C2=O)CC1 (stereo not drawn),5.62µM*,-10.2%,?,39.8µM*,?,?
